The record followed here is ChEMBL document CHEMBL3988442, “University of Dundee, Small-Polar-MMV Screening Library” (2021).

SMILES strings stand for the structures. Out of some 66,000 compounds screened, about 960 (1.5%) showed an effect of 50% or more. The sample holds strong results, similar compounds and a random draw of the others, so the mix is not that of the screen.

The assay deals with Trypanosoma brucei. The assay is described as follows: Trypanosoma brucei 72 hour study. The assay is classed as functional, organism-based. Details: scale not given: in the data most compounds retested in dose-response had high values.

As for `COc1ccnc(NC(=O)c2cscn2)c1`, the “Percent Effect” value (30 µM, 30.03 µM) is given as 7.926%. As for `CCNc1nc(-c2cccnc2)c(-c2ccnc(NCCO)n2)s1`, where the note is “30.3 µM, […]”, the “Percent Effect” value was 9.967%. For the molecule `Nc1ncc(-c2ccc(Cl)cc2)c(C2CCCNC2)n1` (configuration not stated), the “Percent Effect” value (30.3 µM, […]) is listed as 28.09%. As to `N#Cc1ccc(N2CCCC3(CCN(c4cccnc4)CC3)C2)cc1.O=C(O)C(F)(F)F`, the “Percent Effect” value (30.3 µM, […]) was 65.08%. Take `Cc1cc(F)cc2c(N3CCS(=O)(=O)CC3)c(C#N)cnc12`: the “Percent Effect” value (30.3 µM, […]) is given as 6.61%. As for `Cc1noc(C)c1CN1CCc2ncnc(-c3ccccc3)c2CC1.O=C(O)C(F)(F)F`, for the setting “30.3 µM, […]”, the “Percent Effect” value is -55.88%. As to `CC(C)(C)n1ncc2c1CCCC2NCc1cccc2c1OCCO2` (configuration not stated), the “Percent Effect” value was found to be 0.9444% (10 µM) and 51.24% (30.3 µM, […]). For the molecule `CCn1ncc2c1CCCC2NCc1cccc2c1OCCO2` (configuration not stated), the “Percent Effect” value (30 µM, 30.03 µM) is on record as 6.251%. Consider `CC(C)(C)n1ncc2c1CCCC2NCc1cccc2c1OCO2` (configuration not stated), for which, for the setting “30 µM, 30.03 µM”, the “Percent Effect” value was -18.28%. As for `Cc1ccc(N2C[C@H](C)[C@]3(CCN(c4cccnc4)C3=O)C2)nn1.O=C(O)C(F)(F)F.O=C(O)C(F)(F)F`, the “Percent Effect” value (30.3 µM, […]) is -32.51%. As for `O=C(NC1CCCC1)[C@@H]1C[C@@H]2CCN(Cc3ccoc3)C[C@H]2O1.O=C(O)C(F)(F)F`, the “Percent Effect” value (30.3 µM, […]) was -88.78%. As for `Cc1nc(CN2CCO[C@@H]3CN(C(=O)CN(C)C)CC[C@@H]3C2)cs1`, the “Percent Effect” value (30 µM, 30.03 µM) is 8.371%. Consider `Cc1nc(CN2CCO[C@@H]3CN(C(=O)CC4CC4)C[C@@H]3C2)cs1.O=C(O)C(F)(F)F`, for which the “Percent Effect” value (30 µM, 30.03 µM) stood at 48.86%. Turning to `Cc1nc(CN2CCO[C@@H]3CN(C(=O)CC4CC4)CC[C@@H]3C2)cs1`, the “Percent Effect” value (30 µM, 30.03 µM) turned out to be 61.23%. Consider `CCC(=O)N1CCC2(CC1)C(c1cccnc1)CC(=O)N2CCOC.O=C(O)C(F)(F)F` (configuration not stated), for which, under “30.3 µM, […]”, the “Percent Effect” value is given as -33.93%. In the case of `CO[C@H]1CN(C(=O)c2cccnc2)[C@@H]2CCCO[C@H]12.O=C(O)C(F)(F)F`, for the setting “30.3 µM, […]”, the “Percent Effect” value was -49.74%. As to `COc1cc(CNCC(C)O)cc(Cl)c1OCc1ccc(C)cc1.Cl` (configuration not stated), where the note is “30 µM, 30.03 µM”, the “Percent Effect” value is 97.25%. On to `COc1cccc(CNC(C)C)c1OCc1ccc(C)cc1.Cl`, for which the “Percent Effect” value (30 µM, 30.03 µM) was -4.618%. Take `CC(O)CNCc1ccc(OCc2ccc3c(c2)OCCO3)cc1.Cl` (configuration not stated): under “30 µM, 30.03 µM”, the “Percent Effect” value is -67.49%. Regarding `COc1ccc(C[C@H]2CNCC[C@H]2OC)cc1.O=C(O)C(F)(F)F`, the “Percent Effect” value (30.3 µM, […]) came to 13.15%. As for `Cc1n[nH]c2ncc(CNC3CCCN(c4ncccn4)C3)cc12.Cl` (configuration not stated), the “Percent Effect” value (30 µM, 30.03 µM) worked out at 72.79%. Turning to `Cc1n[nH]c2ncc(CNC3CCN(Cc4ccccn4)CC3)cc12.Cl`, for the setting “30 µM, 30.03 µM”, the “Percent Effect” value is on record as -2.543%.

In the case of `Cl.c1cnc(N2CCCC(NCc3ccc(-n4ccnc4)cc3)C2)nc1` (configuration not stated), the “Percent Effect” value (30.3 µM, […]) came to 10.24%.

In the case of `CC(C)[C@@H]1CN(S(=O)(=O)c2cccc(C(=O)O)c2)C[C@H]1N(C)C`, the “Percent Effect” value (30 µM, 30.03 µM) was 98.32%. As to `CC(C)S(=O)(=O)N1CCC(Cc2cccc(C(=O)O)c2)C1` (configuration not stated), the “Percent Effect” value (30 µM, 30.03 µM) is -22.39%. For the molecule `COc1cccc(S(=O)(=O)N2C[C@@H](N(C)C)[C@H](C(C)C)C2)c1`, the “Percent Effect” value (30 µM, 30.03 µM) was -34.95%. Take `COCCN1CC2(CCOCC2)c2cc(NC(=O)C3CC=CC3)ccc21.O=C(O)C(F)(F)F`: where the note is “30.3 µM, […]”, the “Percent Effect” value came out at 4.18%. Take `COc1cc(-c2cc(-c3ccn(C)c3)nc(N)c2C#N)cc(OC)c1O`: the “Percent Effect” value (30 µM, 30.03 µM) is recorded as -22.54%. Regarding `Cc1noc(C)c1-c1ccc(C2CCCN2C(=O)Cn2ccnc2)nc1` (configuration not stated), under “30.3 µM, […]”, the “Percent Effect” value is -4.122%. `CN(C)C(=O)CN1CCC(c2cncc(-c3cccc(Cl)c3)n2)CC1`: the “Percent Effect” value (30.3 µM, […]) is 45.69%. On to `CN(C)C(=O)CN1CCCC(c2cncc(-c3cccc(Cl)c3)n2)C1` (configuration not stated), for which, for the setting “30.3 µM, […]”, the “Percent Effect” value was determined as 53.32%. Regarding `CN(C)C(=O)CN1CCCC(c2nccnc2-c2cccc(Cl)c2)C1` (configuration not stated), under “30.3 µM, […]”, the “Percent Effect” value was -2.355%. In the case of `CO[C@H]1C[C@@H]2CN(C(=O)c3cccc4c3OCCO4)C[C@@H]2C1`, the “Percent Effect” value (30.3 µM, […]) was -23.55%. As for `O=C(C1CC1)N1CC[C@H](O)[C@@H]1Cc1ccccc1`, for the setting “30.3 µM, […]”, the “Percent Effect” value is recorded as -5.545%. For the molecule `CC(C)c1cc(N2CCC[C@H](N)C2)n2nccc2n1`, the “Percent Effect” value (30.3 µM, […]) is given as -37.71%. In the case of `CC(C)c1cc(N2CCC(N)CC2)n2nccc2n1`, the “Percent Effect” value (30 µM, 30.03 µM) is listed as 38.85%. On to `CC(C)c1cc(N2CCC(N(C)C)C2)n2nccc2n1` (configuration not stated), for which, under “30.3 µM, […]”, the “Percent Effect” value is given as 4.814%. With `CC(C)c1cc(N2CCSCC2)n2nccc2n1`, the “Percent Effect” value (30.3 µM, […]) is -15.7%. On the same count and under the same terms, the result for `CC(C)c1cc(N2CCC(C(C)N3CCCC3)CC2)n2nccc2n1` (configuration not stated) reads 88.53%; that for `CC(C)c1cc(N2CC[C@H](F)C2)n2nccc2n1`, 99.84%. For the molecule `COc1ccc(CN2CCc3sccc3C2C)cc1CN1CCOCC1.Cl` (configuration not stated), the “Percent Effect” value (30.3 µM, […]) is given as -20.22%. For `COc1cc(C(=O)Nc2nc(C)no2)cc(Cl)c1OC`, under “10 µM”, the “Percent Effect” value is recorded as -54.4%. As for `O=C(O)C(F)(F)F.O=C(O)C(F)(F)F.c1cc(CN2CCO[C@H]3[C@H](OCCN4CCCC4)CC[C@@H]32)co1`, the “Percent Effect” value (30.3 µM, […]) was -5.554%. Take `Clc1ccc(OCCc2cc(C3CCN(c4ncccn4)C3)n[nH]2)cc1` (configuration not stated): the “Percent Effect” value (30.3 µM, […]) is listed as 28.73%. Turning to `Br.COc1ccc(OCCc2cc(C3CCN(CC(C)C)C3)n[nH]2)cc1` (configuration not stated), the “Percent Effect” value (30.3 µM, […]) is on record as 20.63%.

On to `CCCN1CCC(c2cc(CCOc3ccc(C(F)(F)F)cc3)[nH]n2)C1` (configuration not stated), for which the “Percent Effect” value (30.3 µM, […]) amounted to 85.59%.
